# Key:
# Experiment in all cases: DAPPL (digital affinity profiling via proximity ligation, sequencing); 10 mM Tris-HCl pH 7.5, 50 mM NaCl, 1 mM DTT, 4% glycerol, room temperature, 30 min; GST-TFs on glutathione beads, 16-mer random dsDNA library, 0.1% formaldehyde crosslink after washing; high values mean tight binding
# Settings in all cases: protein: recombinant; tags: N-terminal GST; dsDNA, one strand shown
# FEV = target: T1, FEV (Homo sapiens, UniProt Q99581 1-238)
# T1 sequence: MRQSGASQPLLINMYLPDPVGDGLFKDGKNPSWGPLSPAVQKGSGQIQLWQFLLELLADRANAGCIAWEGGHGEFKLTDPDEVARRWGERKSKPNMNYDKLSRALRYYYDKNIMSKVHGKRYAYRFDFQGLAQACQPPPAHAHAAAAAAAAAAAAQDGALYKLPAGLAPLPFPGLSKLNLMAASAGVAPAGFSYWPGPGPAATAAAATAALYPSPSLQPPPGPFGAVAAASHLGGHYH
# Method in brief: (§1)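 Binding signal is given per hexamer as its read frequency for a factor divided by its frequency in the tag-only sample. GST-fused human transcription factors were expressed in yeast, captured on glutathione beads, barcoded with DNA and pooled with that sample, then incubated with 200 nmole of a 16-mer random double-stranded DNA library in Tris/NaCl/DTT/glycerol buffer for 30 min at room temperature. The pools were then washed, crosslinked, proximity-ligated, amplified by PCR and sequenced on an Illumina NextSeq500.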
# ETV5 = ETV5 (Homo sapiens, UniProt P41161 1-510)
# Method in brief: as §1
# SPIC = target: T2, SPIC (Homo sapiens, UniProt Q8N5J4 1-248)
# T2 sequence: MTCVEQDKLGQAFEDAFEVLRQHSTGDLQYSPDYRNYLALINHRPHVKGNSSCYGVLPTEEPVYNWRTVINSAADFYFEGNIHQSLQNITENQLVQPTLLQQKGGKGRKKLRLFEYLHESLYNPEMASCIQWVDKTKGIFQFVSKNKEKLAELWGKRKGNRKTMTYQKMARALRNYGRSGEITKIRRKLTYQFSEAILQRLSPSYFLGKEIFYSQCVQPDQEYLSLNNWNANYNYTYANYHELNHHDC
# Method in brief: as §1
# ELF4 = ELF4 (Homo sapiens, UniProt Q99607 1-663)
# Method in brief: as §1
# ELK4 = target: T3, ELK4 (Homo sapiens, UniProt P28324-2 1-405)
# T3 sequence: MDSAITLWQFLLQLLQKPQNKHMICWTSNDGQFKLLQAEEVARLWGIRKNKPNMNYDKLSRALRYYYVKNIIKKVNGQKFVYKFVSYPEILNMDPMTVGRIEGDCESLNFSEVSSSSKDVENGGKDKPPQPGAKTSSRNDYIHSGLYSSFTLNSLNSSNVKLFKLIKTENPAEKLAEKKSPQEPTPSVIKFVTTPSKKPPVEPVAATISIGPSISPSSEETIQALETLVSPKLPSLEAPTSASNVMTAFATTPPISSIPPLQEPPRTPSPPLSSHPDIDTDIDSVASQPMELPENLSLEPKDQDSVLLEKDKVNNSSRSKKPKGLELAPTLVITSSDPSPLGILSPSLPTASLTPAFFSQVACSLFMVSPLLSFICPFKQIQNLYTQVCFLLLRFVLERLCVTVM
# Method in brief: as §1
# ETV2 = target: T4, ETV2 (Homo sapiens, UniProt O00321 1-342)
# T4 sequence: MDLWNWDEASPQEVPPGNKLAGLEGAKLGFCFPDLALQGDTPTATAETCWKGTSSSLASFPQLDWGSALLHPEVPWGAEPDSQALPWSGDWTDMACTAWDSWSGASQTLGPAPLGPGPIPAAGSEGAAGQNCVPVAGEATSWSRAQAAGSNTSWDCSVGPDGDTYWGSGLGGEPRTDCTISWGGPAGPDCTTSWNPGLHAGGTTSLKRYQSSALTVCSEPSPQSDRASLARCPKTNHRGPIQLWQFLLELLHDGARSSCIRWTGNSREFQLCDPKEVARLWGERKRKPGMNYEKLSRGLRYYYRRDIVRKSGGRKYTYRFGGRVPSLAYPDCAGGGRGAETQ
# Method in brief: as §1
# ELF3 = target: T5, ELF3 (Homo sapiens, UniProt P78545 1-371)
# T5 sequence: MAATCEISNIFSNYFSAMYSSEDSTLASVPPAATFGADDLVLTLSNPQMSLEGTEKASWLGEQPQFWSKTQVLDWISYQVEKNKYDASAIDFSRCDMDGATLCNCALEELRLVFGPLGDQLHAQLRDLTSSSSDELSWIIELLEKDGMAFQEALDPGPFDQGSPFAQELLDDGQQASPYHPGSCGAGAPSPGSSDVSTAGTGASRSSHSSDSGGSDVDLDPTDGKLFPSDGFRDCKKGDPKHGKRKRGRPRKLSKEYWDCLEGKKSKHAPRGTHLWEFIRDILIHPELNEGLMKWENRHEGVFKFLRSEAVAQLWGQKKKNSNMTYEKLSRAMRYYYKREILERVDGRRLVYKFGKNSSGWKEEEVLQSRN
# Method in brief: as §1
# ETV1 = ETV1 (Homo sapiens, UniProt P50549 1-477)
# Method in brief: as §1
# ERF = target: T6, ERF (Homo sapiens, UniProt P50548 1-548)
# T6 sequence: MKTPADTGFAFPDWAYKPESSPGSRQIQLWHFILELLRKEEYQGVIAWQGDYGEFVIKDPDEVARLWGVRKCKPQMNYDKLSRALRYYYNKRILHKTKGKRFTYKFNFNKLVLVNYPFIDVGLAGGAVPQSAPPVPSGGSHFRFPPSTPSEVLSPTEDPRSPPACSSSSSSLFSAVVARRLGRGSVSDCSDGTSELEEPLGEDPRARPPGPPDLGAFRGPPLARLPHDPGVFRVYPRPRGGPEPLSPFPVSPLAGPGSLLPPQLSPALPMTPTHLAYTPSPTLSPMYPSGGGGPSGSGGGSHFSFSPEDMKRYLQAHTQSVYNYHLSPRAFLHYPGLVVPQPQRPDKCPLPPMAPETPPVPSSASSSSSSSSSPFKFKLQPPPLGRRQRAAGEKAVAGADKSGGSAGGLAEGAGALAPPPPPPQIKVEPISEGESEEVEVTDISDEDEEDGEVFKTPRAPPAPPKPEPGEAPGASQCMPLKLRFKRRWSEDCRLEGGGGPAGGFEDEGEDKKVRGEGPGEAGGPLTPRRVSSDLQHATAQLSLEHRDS
# Method in brief: as §1
# ETV3L = target: T7, ETV3L (Homo sapiens, UniProt Q6ZN32 1-361)
# T7 sequence: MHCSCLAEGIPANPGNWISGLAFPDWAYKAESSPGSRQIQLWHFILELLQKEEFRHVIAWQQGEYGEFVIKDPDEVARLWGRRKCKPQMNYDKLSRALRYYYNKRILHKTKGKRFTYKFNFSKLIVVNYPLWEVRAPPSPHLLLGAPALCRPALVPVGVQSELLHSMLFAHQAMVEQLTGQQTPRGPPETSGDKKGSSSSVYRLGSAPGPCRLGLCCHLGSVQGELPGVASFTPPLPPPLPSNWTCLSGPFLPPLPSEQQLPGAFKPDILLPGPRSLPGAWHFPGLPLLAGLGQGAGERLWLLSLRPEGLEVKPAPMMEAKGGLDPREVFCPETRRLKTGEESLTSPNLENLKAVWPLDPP
# Method in brief: as §1
# ETS2 = target: T8, ETS2 (Homo sapiens, UniProt P15036 1-469)
# T8 sequence: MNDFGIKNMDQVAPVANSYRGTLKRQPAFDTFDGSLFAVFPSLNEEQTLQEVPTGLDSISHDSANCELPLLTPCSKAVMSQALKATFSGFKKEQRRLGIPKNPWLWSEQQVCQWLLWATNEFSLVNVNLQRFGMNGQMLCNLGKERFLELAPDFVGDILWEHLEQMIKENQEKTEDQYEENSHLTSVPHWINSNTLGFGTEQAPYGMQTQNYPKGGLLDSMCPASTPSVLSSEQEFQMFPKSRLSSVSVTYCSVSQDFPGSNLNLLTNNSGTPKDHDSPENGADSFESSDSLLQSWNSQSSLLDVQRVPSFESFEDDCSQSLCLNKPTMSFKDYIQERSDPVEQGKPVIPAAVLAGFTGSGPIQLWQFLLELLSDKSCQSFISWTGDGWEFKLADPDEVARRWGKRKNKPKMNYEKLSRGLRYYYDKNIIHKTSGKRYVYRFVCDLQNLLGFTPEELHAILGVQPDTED
# Method in brief: as §1
# SPDEF = target: T9, SPDEF (Homo sapiens, UniProt O95238 1-335)
# T9 sequence: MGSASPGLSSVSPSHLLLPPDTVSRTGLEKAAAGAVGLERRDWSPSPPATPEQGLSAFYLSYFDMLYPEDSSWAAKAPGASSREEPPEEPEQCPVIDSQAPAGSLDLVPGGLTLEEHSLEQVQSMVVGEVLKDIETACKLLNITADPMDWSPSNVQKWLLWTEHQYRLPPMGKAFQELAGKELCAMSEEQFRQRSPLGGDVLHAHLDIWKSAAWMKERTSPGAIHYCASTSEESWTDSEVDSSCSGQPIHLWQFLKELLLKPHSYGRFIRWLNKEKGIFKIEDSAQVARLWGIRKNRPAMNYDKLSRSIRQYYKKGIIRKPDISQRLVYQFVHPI
# Method in brief: as §1
# ETV7 = target: T10, ETV7 (Homo sapiens, UniProt Q9Y603 1-341)
# T10 sequence: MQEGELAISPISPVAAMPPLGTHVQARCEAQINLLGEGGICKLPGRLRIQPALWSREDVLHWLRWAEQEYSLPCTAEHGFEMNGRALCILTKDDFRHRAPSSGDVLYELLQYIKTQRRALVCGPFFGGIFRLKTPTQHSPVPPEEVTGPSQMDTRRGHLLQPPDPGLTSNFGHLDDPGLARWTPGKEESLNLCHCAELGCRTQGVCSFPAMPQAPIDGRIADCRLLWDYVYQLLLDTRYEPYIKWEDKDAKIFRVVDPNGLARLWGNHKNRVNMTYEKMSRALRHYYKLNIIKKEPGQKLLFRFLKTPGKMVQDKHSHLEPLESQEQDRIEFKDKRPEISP
# Method in brief: as §1
# ELF5 = target: T11, ELF5 (Homo sapiens, UniProt Q9UKW6-2 1-255)
# T11 sequence: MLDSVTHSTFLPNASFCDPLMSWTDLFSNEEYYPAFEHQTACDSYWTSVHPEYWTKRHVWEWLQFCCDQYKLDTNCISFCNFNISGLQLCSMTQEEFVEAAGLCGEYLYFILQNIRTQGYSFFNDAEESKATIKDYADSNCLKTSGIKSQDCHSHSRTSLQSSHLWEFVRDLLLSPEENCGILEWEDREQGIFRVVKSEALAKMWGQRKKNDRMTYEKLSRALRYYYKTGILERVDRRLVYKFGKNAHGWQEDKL
# Method in brief: as §1
# ETV3 = target: T12, ETV3 (Homo sapiens, UniProt P41162-2 1-143)
# T12 sequence: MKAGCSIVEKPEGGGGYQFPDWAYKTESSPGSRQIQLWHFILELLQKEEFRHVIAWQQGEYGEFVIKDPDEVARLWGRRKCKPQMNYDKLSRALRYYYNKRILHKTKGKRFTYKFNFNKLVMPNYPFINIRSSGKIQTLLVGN
# Method in brief: as §1
# ETV6 = ETV6 (Homo sapiens, UniProt P41212 1-452)
# Method in brief: as §1
# ETV5, sequence (P41161 whole entry): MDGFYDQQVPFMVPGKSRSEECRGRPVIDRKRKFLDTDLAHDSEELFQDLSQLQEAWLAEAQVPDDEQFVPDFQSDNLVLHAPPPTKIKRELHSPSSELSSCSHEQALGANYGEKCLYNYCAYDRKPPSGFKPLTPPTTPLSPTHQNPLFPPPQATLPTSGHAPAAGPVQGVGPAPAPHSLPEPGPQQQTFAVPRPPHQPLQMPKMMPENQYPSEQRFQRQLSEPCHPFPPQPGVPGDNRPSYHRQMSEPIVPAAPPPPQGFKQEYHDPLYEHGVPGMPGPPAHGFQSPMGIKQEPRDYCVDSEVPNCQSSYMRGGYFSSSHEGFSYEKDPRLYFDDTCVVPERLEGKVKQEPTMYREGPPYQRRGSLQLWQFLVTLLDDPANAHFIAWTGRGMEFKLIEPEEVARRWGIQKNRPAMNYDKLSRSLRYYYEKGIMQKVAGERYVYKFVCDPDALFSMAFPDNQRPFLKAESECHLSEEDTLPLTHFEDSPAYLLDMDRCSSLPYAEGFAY
# ETV1, sequence (P50549 whole entry): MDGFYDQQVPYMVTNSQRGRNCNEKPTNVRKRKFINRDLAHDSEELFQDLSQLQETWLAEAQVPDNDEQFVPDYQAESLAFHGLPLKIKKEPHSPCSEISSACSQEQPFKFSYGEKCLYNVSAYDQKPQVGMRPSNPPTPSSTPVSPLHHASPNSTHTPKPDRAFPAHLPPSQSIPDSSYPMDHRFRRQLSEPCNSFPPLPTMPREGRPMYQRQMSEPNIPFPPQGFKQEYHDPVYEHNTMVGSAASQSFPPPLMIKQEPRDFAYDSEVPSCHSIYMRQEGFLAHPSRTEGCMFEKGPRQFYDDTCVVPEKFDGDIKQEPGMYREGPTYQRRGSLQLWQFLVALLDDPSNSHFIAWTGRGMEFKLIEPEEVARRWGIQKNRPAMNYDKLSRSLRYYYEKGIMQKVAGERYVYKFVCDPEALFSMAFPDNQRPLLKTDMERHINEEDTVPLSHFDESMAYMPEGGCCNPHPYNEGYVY
# ELF4, sequence (Q99607 whole entry): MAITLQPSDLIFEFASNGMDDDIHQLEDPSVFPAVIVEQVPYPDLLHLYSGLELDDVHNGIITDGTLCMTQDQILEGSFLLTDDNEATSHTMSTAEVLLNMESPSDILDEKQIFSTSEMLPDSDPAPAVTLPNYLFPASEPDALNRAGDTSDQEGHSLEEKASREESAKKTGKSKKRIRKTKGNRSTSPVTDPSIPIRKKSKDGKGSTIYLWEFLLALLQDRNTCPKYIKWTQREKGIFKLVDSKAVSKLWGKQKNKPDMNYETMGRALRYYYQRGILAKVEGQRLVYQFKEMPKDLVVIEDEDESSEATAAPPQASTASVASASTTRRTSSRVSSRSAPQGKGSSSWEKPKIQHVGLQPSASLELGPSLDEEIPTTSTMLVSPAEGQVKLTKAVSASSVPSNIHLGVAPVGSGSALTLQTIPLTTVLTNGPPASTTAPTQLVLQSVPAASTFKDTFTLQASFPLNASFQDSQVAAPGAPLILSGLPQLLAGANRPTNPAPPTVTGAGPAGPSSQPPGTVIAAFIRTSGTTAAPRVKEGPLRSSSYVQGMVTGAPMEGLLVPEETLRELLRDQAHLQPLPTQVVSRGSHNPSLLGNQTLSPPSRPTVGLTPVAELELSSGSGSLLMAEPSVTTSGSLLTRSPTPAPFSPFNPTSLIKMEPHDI
# ETV6, sequence (P41212 whole entry): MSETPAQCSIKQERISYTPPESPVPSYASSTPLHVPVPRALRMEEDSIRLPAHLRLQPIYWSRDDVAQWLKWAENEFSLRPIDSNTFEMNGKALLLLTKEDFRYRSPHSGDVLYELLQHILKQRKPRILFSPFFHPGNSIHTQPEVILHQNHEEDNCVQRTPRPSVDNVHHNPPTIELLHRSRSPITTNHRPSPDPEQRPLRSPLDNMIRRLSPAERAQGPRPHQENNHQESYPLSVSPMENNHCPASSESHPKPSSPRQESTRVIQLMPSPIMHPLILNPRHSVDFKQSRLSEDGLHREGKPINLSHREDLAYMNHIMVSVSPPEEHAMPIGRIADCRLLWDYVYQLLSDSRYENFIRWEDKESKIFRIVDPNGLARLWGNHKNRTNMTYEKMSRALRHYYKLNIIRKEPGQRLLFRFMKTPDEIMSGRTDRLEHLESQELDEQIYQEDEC
sequence,measurement,setting,value
TGACAC,binding signal,FEV,"1.11 fold enrichment (6-mer frequency, TF over GST control)"
same,binding signal,ETV5,"1.11 fold enrichment (6-mer frequency, TF over GST control)"
same,binding signal,SPIC,"1.07 fold enrichment (6-mer frequency, TF over GST control)"
same,binding signal,ELF4,"1.1 fold enrichment (6-mer frequency, TF over GST control)"
same,binding signal,ELK4,"1.18 fold enrichment (6-mer frequency, TF over GST control)"
same,binding signal,ETV2,"1.15 fold enrichment (6-mer frequency, TF over GST control)"
same,binding signal,ELF3,"1.14 fold enrichment (6-mer frequency, TF over GST control)"
same,binding signal,ETV1,"1.1 fold enrichment (6-mer frequency, TF over GST control)"
same,binding signal,ERF,"1.3 fold enrichment (6-mer frequency, TF over GST control)"
same,binding signal,ETV3L,"1.22 fold enrichment (6-mer frequency, TF over GST control)"
same,binding signal,ETS2,"1.24 fold enrichment (6-mer frequency, TF over GST control)"
same,binding signal,SPDEF,"1.11 fold enrichment (6-mer frequency, TF over GST control)"
same,binding signal,ETV7,"1.28 fold enrichment (6-mer frequency, TF over GST control)"
same,binding signal,ELF5,"1.19 fold enrichment (6-mer frequency, TF over GST control)"
same,binding signal,ETV3,"1.21 fold enrichment (6-mer frequency, TF over GST control)"
same,binding signal,ETV6,"1.19 fold enrichment (6-mer frequency, TF over GST control)"
